Test results: PubChem BioAssay (NCATS)
Inconclusive results are not listed. Where a call stands in place of a potency, no number is given. Calls of active or inactive are those of the source. Calls follow the shape of the dose curve; as a rule, active = well fitted inhibition curve with a large enough effect; inconclusive = small, poorly fitted or top-dose-only effect; inactive = flat fitted curve, though single readings scatter.
Potency is read from the fitted curve at half-maximal effect.

Each compound was assayed on DFO2036 (assay: qHTS profiling for inhibitors of Plasmodium falciparum proliferation (AID 504749; also: nearly all actives have a fitted effect of over 60% in size)). Details: P. falciparum in erythrocytes, SYBR Green DNA, 72 h; series mostly up to 28.7 µM.
Excerpt: NIH National Institute of Allergy and Infectious Diseases [NIAID] NIH Chemical Genomics Center [NCGC] MLPCN Grant: None Assay Provider: Xinzhuan Su, NIAID NCGC Assay Overview: Plasmodium falciparum is a virulent malarial parasite that kills 1-2 million people worldwide each year. Transmitted by mosquitoes, the sporozoite form of the parasite enters the blood stream to infect hepatocytes, where they become merozoites that infect red blood cells (erythrocytes). Within erythrocytes, merozoites begin a […] cycle of growth and division, after which the parasite is released to infect new red blood cells. Gametocytes, which form within erythrocytes as well, circulate in the bloodstream and are ingested by the mosquito, thereby completing the life cycle. To profile malarial isolates for differential chemical responses and to identify inhibitors of malarial growth, an assay that measures P. falciparum growth and replication within erythrocytes was employed. This assay uses a DNA binding fluorescent dye (SYBR Green) to detect parasite DNA following cell lysis. Because mature erythrocytes lack DNA, only Plasmodium-derived DNA is detected.
NCGC Assay Protocol Summary: The SYBR Green viability assay was adapted from a method described previously (Plouffe et al., 2008). For screening 3 ul culture medium was dispensed into 1536 well black clear bottom plates (Aurora Biotechnologies) using a Multidrop Combi (Thermo Fisher Scientific Inc.), 23 nL compounds in DMSO were added by a pin tool (Kalypsys), and 5 ul of erythrocytes infected with P. falciparum (0.3% parasitemia, 2.5% hematocrit final concentration) were added. The plates were incubated at 37 C in a humidified incubator in 5% CO2 for 72 h, and 2 ul lysis buffer (20 mM Tris HCl, 10 mM EDTA, 0.16% saponin, 1.6% triton X, 10X SYBR Green I supplied as 10,000X […] by Invitrogen) was added to each well. The plates were mixed for 25 sec with gentle shaking and incubated overnight at room temperature in the dark. The following morning, fluorescence intensity at 485(14) nm excitation and 535(25) nm emission wavelengths was measured on an EnVision (Perkin Elmer) plate reader. Plate reads were normalized relative to the control inhibitor (0.29 uM artemisinin) and vehicle (DMSO) wells present on each plate and then corrected by an algorithm using vehicle-only control plates at the beginning and end of the compound plate stack.
For `CC(C)C[C@H]1C(=O)N2CCCC2[C@]2(O)O[C@](NC(=O)[C@@H]3C=C4c5cccc6[nH]c(Br)c(c56)C[C@H]4N(C)C3)(C(C)C)C(=O)N12` (some centres undefined), the Potency was 11.2 µM (active). In the case of `N[C@H](Cc1ccc(O)c(O)c1)C(=O)O`, the Potency is reported as “inactive”. In the case of `CC(/C=C1\SC(=S)N(CC(=O)O)C1=O)=C\c1ccccc1`, the Potency is reported as “inactive”. For `C=C1CCC2[C@](C)(CO)C(O)CC[C@]2(C)C1C/C=C1/C(=O)OCC1O` (some centres undefined), the Potency was “inactive”. `C[C@@H]1[C@H](O)[C@@H](C)/C=C/C=C/C=C/C=C/C=C/C=C/C=C/[C@H](O[C@@H]2O[C@H](C)[C@@H](O)[C@H](N)[C@@H]2O)C[C@@H]2O[C@](O)(C[C@@H](O)C[C@@H](O)[C@H](O)CC[C@@H](O)C[C@@H](O)CC(=O)O[C@H]1C)C[C@H](O)[C@H]2C(=O)O` was tested, and the Potency was “inactive”. With `C=C1/C(=C\C=C2/CCC[C@]3(C)[C@@H]([C@H](C)CCCC(C)(C)O)CC[C@@H]23)C[C@@H](O)C[C@@H]1O` the Potency was “inactive”. `COc1cc2c(cc1OC)C(c1ccccc1)CN(C)CC2` (centres undefined) was tested, and the Potency was “inactive”. With `CN1C(=O)CCC1c1cccnc1` (centres undefined) the Potency was “inactive”. With `Oc1ccc(/C=C\c2cc(O)cc(O)c2)cc1` the Potency was “inactive”. For `CN=C(N)NCCCC(N)C(=O)O` (centres undefined), the Potency was “inactive”. For `COc1ccc(CCNC[C@@H](O)c2ccc(O)cc2)cc1OC`, the Potency was “inactive”. For `C[C@@]12C(=O)OC(=O)[C@]1(C)[C@H]1CC[C@@H]2O1`, the Potency was 3.98 µM (active). With `CN1C[C@H](C(=O)N[C@]2(C)O[C@@]3(O)C4CCCN4C(=O)[C@H](Cc4ccccc4)N3C2=O)C[C@@H]2c3cccc4[nH]cc(c34)C[C@H]21` (some centres undefined) the Potency was 7.94 µM (active). For `CO[C@H]1/C=C/O[C@@]2(C)Oc3c(C)c(O)c4c(O)c(c(/C=N\N5CCN(C6CCCC6)CC5)c(O)c4c3C2=O)NC(=O)/C(C)=C\C=C\[C@H](C)[C@H](O)[C@@H](C)[C@@H](O)[C@@H](C)[C@H](OC(C)=O)[C@@H]1C`, the Potency was 1.41 µM (active).
